# From PubChem
# MLLE-PAM2 inh – blocks PAM2 peptide binding to the PABP1 MLLE domain. P11940. GST-MLLE / FITC-PAM2 fluorescence polarization. inhibition, % at 20 µM. 360,000 tested, 0.36% active; in the data active = inhibition above about 35%, passing the limit was not always enough
# PABP polyA inh – blocks human PABP binding to poly(A) RNA | P11940 | fluorescence polarization | calls only at 35 µM | 290,000 tested, 1% active | AID 2014;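 also: calls also rest on retests at 20 µM and on dose response follow-up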
# EBV gp42 inh – blocks Epstein-Barr virus glycoprotein 42 binding. Q1HVG2. Fluorescence polarization binding assay, mP read-out. inhibition, % (tested at 21.74 µM). 220,000 tested, 0.42% active. AID 1085; in the data active = inhibition above about 50%
# Target sequence (Q1HVG2 whole entry, looked up): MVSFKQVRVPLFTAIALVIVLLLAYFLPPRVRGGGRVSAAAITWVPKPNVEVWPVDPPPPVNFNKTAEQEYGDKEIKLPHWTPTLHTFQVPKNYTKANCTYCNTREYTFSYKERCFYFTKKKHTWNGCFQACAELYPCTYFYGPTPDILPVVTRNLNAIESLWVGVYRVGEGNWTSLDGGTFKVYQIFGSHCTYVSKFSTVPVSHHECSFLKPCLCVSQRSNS
# eIF4E-4G inh – eIF4E/eIF4G interaction inhibition in translation initiation; 220,000 tested, 0.37% active; inhibition, % at 21.7 µM; TR-FRET eIF4E-eIF4GI(517-606) binding, 2 h;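 active = inhibition above about 30%, limit read from the data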
# eIF4H inh – inhibitors of RNA binding by human eIF4H; inhibition, % at 35 µM; eIF4H fluorescence polarization binding assay; AID 2012; 290,000 tested, 0.94% active; Q15056;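 also: calls also rest on retests at 20 µM and on dose response follow-up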
# Numbers stand for hits; n = inactive; u = inconclusive; x = no result shown; + = active, no number. Shown are actives, neighbours in structure and some others; about 1.7% of the full set was active somewhere. Unless noted, no rule for the calls is given here.
SMILES,MLLE-PAM2 inh,PABP polyA inh,EBV gp42 inh,eIF4E-4G inh,eIF4H inh
CCN(CC)S(=O)(=O)c1ccc(C(=O)OCCN2C(=O)c3cccc4c(N5CCOCC5)ccc(c34)C2=O)cc1,n,n,133,n,u
COc1cc(/C=N/NC(=O)C(=O)NCc2ccco2)cc(Cl)c1O,n,+,n,n,u
Fc1ccc(OCc2nnc(-c3ccccc3Br)o2)c(Cl)c1,n,n,x,x,n
O=c1c2ccccc2nc(SCc2nc(-c3ccccc3)no2)n1-c1ccc(F)cc1,n,+,n,n,86.6
O=C(Nc1nc2c(Cl)ccc(Cl)c2s1)C1CC1,n,n,x,x,n
C=C1c2cccc(O)c2C(O)=C2C(=O)[C@]3(O)C(O)=C(C(N)=O)C(=O)[C@@H](N(C)C)[C@@H]3[C@@H](O)[C@H]12,n,+,n,n,107
CN1/C(=C/C=C(/C#N)C(N)=O)C(C)(C)c2ccccc21,n,n,n,n,55
COc1cc(NC(=O)c2ccc3c(=O)n(Cc4ccco4)c(=S)[nH]c3c2)cc(OC)c1OC,n,n,n,n,64
O=C(CNc1ccc2ccccc2c1)N/N=C/c1ccc([N+](=O)[O-])o1,n,n,n,n,n
CN(CCC(=O)c1ccccc1)CCC(=O)c1ccccc1,43.9,n,x,x,n
CN(C)CCNc1oc(COc2ccc(Cl)cc2Cl)nc1C#N,n,+,n,n,n
Cc1cc(C)cc(Nc2cc(=O)n(C3CCCCC3)c(=O)[nH]2)c1,n,n,n,n,n
COc1ccc(C(=O)N/N=C/c2ccc(OC)c(COc3ccc(F)cc3F)c2)cc1,n,n,x,x,n
CCOc1ccc(NC(=S)N=Nc2c(O)[nH]c3ccccc23)cc1,37.8,n,n,n,n
C=CCn1c(SCC(=O)NNC(=O)Nc2ccc(C)cc2)nnc1-c1ccccc1,n,n,n,n,n
COc1cccc2cc(-c3ccnc(=S)[nH]3)oc12,x,n,n,n,n
CCCCCCOC(=O)C(C#N)c1nc2ccccc2nc1N1CCOCC1 (configuration not stated),n,n,99,n,n
O=S(=O)(NC(=S)c1ccccc1)c1ccc(Cl)cc1,n,n,x,x,n
C=CCn1c(O)c(N=NC(=O)OCC)c2ccccc21,n,n,n,n,+
O=C1/C(=C/c2ccco2)SC(=S)N1CC1CCCO1 (configuration not stated),n,n,n,n,74
O=C(Nc1ccccn1)C1CCN(C(=O)c2ccc(Cl)cc2)CC1,n,x,x,x,x
O=C(CCN1C(=O)/C(=C\c2ccco2)SC1=S)Nc1ccc(C(=O)O)c(O)c1,n,x,x,x,x
COc1ccc(NC(=O)CCN2CC(C)OC(C)C2)c(OC)c1 (configuration not stated),n,n,n,n,n
CCc1nc2ccc(C(=O)Nc3ccc(OC)c(OC)c3)cn2c1N(C)C(=O)Cc1ccccc1,n,x,x,x,x
CCOC(=O)c1c(NC(=S)Nc2ccccc2)sc2c1CC(C)(C)SC2,n,n,n,n,n
SMILES,MLLE-PAM2 inh,PABP polyA inh,EBV gp42 inh,eIF4E-4G inh,eIF4H inh
O=C(O)c1ccc2c(c1)C1C=CCC1C(c1ccncc1)N2 (configuration not stated),n,+,n,n,97
CSc1nc(NCc2ccco2)c2sc3nc(C(C)C)c4c(c3c2n1)CC(C)(C)OC4,n,n,n,n,n
CN1/C(=C\C=C(/C#N)C(=O)Nc2ccccc2F)C(C)(C)c2ccccc21,n,+,n,n,n
O=C(N/N=C/c1cc(Cl)cc(Cl)c1O)c1ccncc1,n,u,56.9,n,u
CN(C)c1ccc(/C=N/NC(=O)c2ccccn2)cc1,n,n,n,n,n
COc1ccc(OC)c(NC(=O)COC(=O)c2cc3c(s2)CCC3)c1,n,u,n,36.5,u
O=C(Nc1ccc(O)cc1C(=O)O)c1cccs1,n,n,n,n,n
COc1ccccc1S(=O)(=O)N(C)C[C@@H]1OCc2cn(nn2)CCCC(=O)N([C@H](C)CO)C[C@H]1C,n,x,x,x,x
CC(Cc1ccccc1)C(=O)NCc1ccncc1 (configuration not stated),n,n,n,n,n
CC(C)(C)c1ccc(NC(=O)c2cc(C3CCCN(S(=O)(=O)c4cccc5cccnc45)C3)on2)cc1 (configuration not stated),n,x,x,x,x
CC1(c2nc3ccccc3cc2C#N)OCCO1,n,x,x,x,x
COc1ccc(O)c(/C=C2/SC(=S)N(Cc3ccccc3)C2=O)c1,n,u,x,x,u
Cc1ccc(OCC(=O)N2CCN(S(=O)(=O)c3ccccc3)CC2)c([N+](=O)[O-])n1,n,+,n,n,u
CC(=O)OC[C@@H]1CN(Cc2cccc(C(F)(F)F)c2)C[C@H](n2cnc3c(NCc4ccco4)ncnc32)O1,n,x,x,x,x
O=C(CCN1C(=O)/C(=C/c2ccco2)SC1=S)Nc1ccc(O)cc1C(=O)O,n,+,x,x,101
O=S(=O)(NC1CCCCCCC1)c1ccccc1,n,n,x,x,n
CC(C)(CCl)C(=O)Nc1ccc(OC(F)(F)F)cc1,n,n,61,n,n
Nc1nnc(CC(=O)N/N=C/c2cccc([N+](=O)[O-])c2)s1,n,n,n,x,n
O=C1C=C(O)CC(c2ccco2)C1 (configuration not stated),n,+,n,n,104.2
CCCCc1nc2ccc(S(=O)(=O)O)cc2[nH]1,n,n,n,n,n
CC1(OC(=O)C2CCCC2)C(=O)C=C2C=C(c3ccsc3)N(CCc3ccccn3)C=C2C1=O (configuration not stated),n,+,n,n,n
O=C(NN(CC(O)COc1ccccc1)CC(O)COc1ccccc1)c1ccccc1 (configuration not stated),n,n,n,n,n
Cc1cc(=O)cc(C)n1-c1ccc(F)cc1F,n,+,n,n,n
CCOc1ccccc1NC(=O)C1=C(C)NC(=S)NC1c1cccs1 (configuration not stated),n,+,n,n,n
Cc1ccc(C(C)C)c(OCc2n[nH]c(=S)o2)c1,n,n,n,n,n
SMILES,MLLE-PAM2 inh,PABP polyA inh,EBV gp42 inh,eIF4E-4G inh,eIF4H inh
COc1ccc(CCN2C(=O)/C(=C\c3ccco3)SC2=S)cc1OC,n,+,n,n,63
CCN(CC)C(=O)CSC(=Nc1ccccc1F)NC#N,n,+,n,n,46
O=C(Cc1ccc(Cl)cc1)OCc1nnc(-c2ccccc2)o1,n,n,n,88.0,n
OCC(CO)(CO)NC(=S)Nc1cc(Cl)cc(Cl)c1,n,n,n,97.2,n
Cc1nnc(SCC(=O)Nc2sccc2C#N)n1Cc1ccccc1,n,+,n,n,29
Oc1c(C(c2ccccn2)N2CCC(Cc3ccccc3)CC2)cc(Cl)c2cccnc12 (configuration not stated),x,n,n,n,n
COC(=O)[C@@]1(Cc2ccc(F)cc2)[C@@H]2[C@@H](CC(=O)[C@H]2CC(=O)C(=O)N(C)C)CN1C(=O)c1ccccc1,n,+,n,n,71.4
CCN1C(=O)[C@H]2[C@H]3CN=C(SCC(=O)c4ccccc4)N3[C@@](C)(C(=O)OC)[C@H]2C1=O,45,x,x,x,x
O=C(COc1ccc(F)cc1Cl)Nc1ccc(S(=O)(=O)Nc2nccs2)cc1,n,x,x,x,x
NC(=O)N/N=C/c1cn(-c2ccccc2)nc1-c1ccccc1,n,n,n,n,n
CC(C)c1ccc(C2(C)NC(=O)N(CC(=O)N3CCN(C(=O)c4cccs4)CC3)C2=O)cc1 (configuration not stated),n,x,x,x,x
